Source: PubChem BioAssay
HttQ103 aggreg: qHTS Multiplex Assay to Identify Dual Action Probes in a Cell Model of Huntington: Aggregate Formation (GFP); PC12 HttQ103-GFP aggregates, Acumen cytometry, 40 h; Potency, µM (series often up to 46.1 µM), without a hit: at the highest dose activity change, negative = inhibition, usual class: inhibitors; hit rate 1.1% among 220,000; further: on the % scale 0 is the no-effect control and ±100 the full control effect; nearly all actives have a fitted effect of over 60% in size
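Inducible Q103 Huntingtin exon 1–GFP PC12 line, 1500 cells/well in phenol red free DMEM with 5% equine and 5% calf serum. Tebufenozide 100 nM induced expression; compounds titrated; aggregates quantified by cytometry.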
TGFb SMAD3 inh: qHTS for Inhibitors of TGF-b; HepG2 CAGA-GFP TGF-b/SMAD3 reporter, GFP fluorescence, 18 h; TGF-beta stimulated, 500 pg/mL final; Potency, µM (highest dose often 46.1 µM), inactives show at the top dose activity, negative = inhibition, actives largely listed as inhibitors; hit rate 1.2% among 410,000; AID 588855, 2011; further: on the % scale 0 is the no-effect control and ±100 the full control effect; nearly all actives have a fitted effect of over 65% in size
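Cell-based qHTS in HEPG2 carrying a CAGA-GFP Smad reporter; compounds added before 500 pg/mL final TGF-beta, 18 h incubation at 37 degrees C, GFP fluorescence quantified per cell by imaging cytometry.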
ATXN2 expr inh: Primary qHTS for Inhibitors of ATXN expression; HEK-293 ATXN2-luciferase reporter, luminescence, 24 h; Potency, µM (titrated, usually from 57 µM), inactives show at the top dose activity change, negative = inhibition, most hits filed as inhibitors; hit rate 0.72% among 360,000; AID 1745845, 2022; further: on the % scale 0 is the no-effect control and ±100 the full control effect; nearly all actives have a fitted effect of over 55% in size
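qHTS (up to 57 uM final) was run with 24 h compound exposure of reporter cells at 37 °C. Each well was multiplexed: SteadyGlo luminescence measured ATXN2-luciferase expression after a fluorogenic Gly-Phe-AFC viability readout (25 uM final).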
ATXN viability: Viability Counterscreen for Primary qHTS for Inhibitors of ATXN expression. Potency, µM (doses to about 56.7 µM), actives largely listed as cytotoxic. AID 651635, 2014. S2 cells (HEK-293 line with an ATXN2-luciferase reporter) viability, CellTiter-Fluor protease fluorescence, 24 h. hit rate 0.49% among 400,000; further: nearly all actives have a fitted effect of over 40% in size
HepG2 tox: qHTS for Inhibitors of TGF-b: Cytotox Counterscreen. HepG2 CAGA-GFP viability, ATP luminescence, 18 h. Potency, µM (doses to about 46.1 µM), for inactives: top-dose activity change, negative = cytotoxicity, usual class: cytotoxic. hit rate 0.76% among 410,000
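CellTiter-Glo luminescence gave cytotoxicity after 18 hours at 37 degrees C. The cells were HepG2 CAGA-GFP in 1% FBS DMEM, stimulated with 500 pg/mL TGF-beta after compound addition. %Activity was normalised to no-cell wells (complete cell-killing) and DMSO (no toxicity), and curves were fitted and classified.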
HTT cytoprotect: qHTS Multiplex Assay to Identify Dual Action Probes in a Cell Model of Huntington: Cytoprotection (ATP) | Potency, µM (titrated, usually from 56.4 µM), inactives show cytoprotection (ATP increase), hits mostly activators | PC12 HTT-Q103 induced, cytoprotection, ATP luminescence, 40 h | hit rate 0.14% among 230,000 | AID 1471, 2008; further: % of control where 0% means no effect; nearly all actives have a fitted effect of over 45% in size
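Huntington model: PC12 line, ecdysone-inducible HTTQ103 exon1–GFP, tebufenozide 100 nM. Test articles in a dose series. Endpoint luminescence from cellular ATP.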
Numbers without * were called inactive; i = inactive; ? = inconclusive; · = no result shown; [ ] = another dose, or the depositor's remark. Only some compounds are listed: those with a hit (about 2.8% of all), similar ones and a draw of the others. The call rests on the fitted dose curve; in most records, active means well fitted curve in the direction sought with a large enough effect; inconclusive means small, poorly fitted or top-dose-only effect, or another doubt; inactive means no such curve, though single readings can be large; an effect the other way counts as inactive or inconclusive. Potency means the concentration at half of the fitted maximal effect.

SMILES	HttQ103 aggreg	TGFb SMAD3 inh	ATXN2 expr inh	ATXN viability	HepG2 tox	HTT cytoprotect
CCc1cc[n+](C2=C([O-])c3ccccc3C(=O)/C2=N\S(=O)(=O)c2cccs2)cc1	?	2.8µM*	?	?	3.5µM*	·
C=CCn1c(-c2ccc(S(=O)(=O)N3CCOCC3)cc2)csc1=Nc1ccccc1	?	-2%	-15%	i	-12%	-19%
N#CCCn1cnc2c1NC=NC2Cl (stereo unspecified)	·	·	·	·	·	13%
CCOC(=O)c1c(NC(=O)CSc2nncs2)sc(C)c1-c1ccccc1	?	11µM*	-6%	i	0%	·
Cc1cn(C2CC3OCC(NC(=O)C4CCCN4C(=O)OC(C)(C)C)C3O2)c(=O)[nH]c1=O (stereo unspecified)	·	-8%	·	·	7%	·
Clc1ccc2c(N3CCN(CCCN4CCN(c5ccnc6cc(Cl)ccc56)CC4)CC3)ccnc2c1	·	·	-7%[25.6 µM]	·	·	·
O=C(/C=C/c1ccccn1)NCC1Cc2cccc(-c3ncccn3)c2O1 (stereo unspecified)	·	·	·	i	·	·
CC(C)OCc1cc(CN2CCN(c3ccccc3)CC2)c(O)c2ncccc12	·	2.2µM*	1.3µM*	?	-36%	·
CC1CCN(Cc2c(C(=O)N/N=C/c3ccccc3O)nnn2-c2nonc2N)CC1	·	-26%	3.2µM*	i	-12%	·
CCOc1ccc(C(=O)Nc2ccc(S(=O)(=O)N3CCCCC3c3cccnc3)cc2)cc1 (stereo unspecified)	·	?	18µM*	?	-40%	·
NCc1nnn(Cc2ccccc2)c1N	·	·	·	·	·	-10%[10 µM]
O=C(CS(=O)(=O)c1nc(-c2ccc(Cl)cc2)cn1-c1ccccc1)Nc1cccc(Cl)c1	·	10µM*	-29%	?	-33%	·
COc1cc(C(=O)Oc2ccc3ccc(O)cc3c2)cc(OC)c1OC	·	?	·	i	22µM*	·
C=CCOC(=O)C1=C(C)NC(C)=C(C(=O)OCC=C)C1/C=C/c1ccccc1	12%	?	-19%	i	13µM*	-21%
Cc1c(NC(=O)c2ccc([N+](=O)[O-])o2)cccc1-c1nc2ncccc2o1	·	?	?	?	25µM*	·
CC(C)(C)c1ccc(/C=N/Nc2nncn2N)cc1	·	-10%	-5%	i	3.5µM*	·
CCOC(=O)c1ccccc1NS(=O)(=O)c1ccc(OCC)cc1	11µM*	-9%	?	?	-2%	-44%[10 µM]
O=C1c2cccc3c([N+](=O)[O-])ccc(c23)C(=O)N1c1ccc(Cl)cn1	?	28%	?	·	-1%	-114%
C[N+]1(CC(=O)c2cccc([N+](=O)[O-])c2)CCOCC1	·	-6%	·	·	3%	·
CNC(=O)OCc1nc(SSC(C)(C)C)n(C)c1COC(=O)NC	·	11µM*	?	·	-77%	·
O=C1C=C(Nc2ccccc2C(=O)O)c2ccccc2C1=O	-12%[9.22 µM]	?	8%	i	16µM*	-1%[10 µM]
CC(=O)N[C@@H](C)C(=O)NCC1Cc2cc(C)cc(-c3cnccn3)c2O1 (stereo partly specified)	·	·	·	i	·	·
CC(=O)N1CCC[C@H]1C(=O)NCC1Cc2cc(-c3cccc(OC(F)(F)F)c3)ccc2O1 (stereo partly specified)	·	·	·	i	·	·
O=C(CC1(c2cccc(F)c2)CC(=O)N(Cc2cccnc2)C1=O)N1CCCCCCC1 (stereo unspecified)	·	·	·	i	·	·
Nc1c(Cl)ncnc1N/N=C/c1ccnc2ccccc12	?	6%	10%	?	9%	·
